Most compounds without a hit are left out; they make up all but 2.4% or so of the library.
Pol eta inh-1: qHTS for Inhibitors of Polymerase Eta; DNA polymerase eta (Homo sapiens), Q9Y253; recombinant Pol eta, fluorescent DNA replication assay; Potency, µM (titrated, usually from 114 µM), for the others: top-dose activity change, negative = inhibition, actives largely listed as inhibitors; 390,000 compounds, 1.2% hits; note: potency is the fitted concentration of half-maximal effect; % is set by controls: 0 for no effect and ±100 for the full control effect
Target sequence (Q9Y253 whole entry, looked up): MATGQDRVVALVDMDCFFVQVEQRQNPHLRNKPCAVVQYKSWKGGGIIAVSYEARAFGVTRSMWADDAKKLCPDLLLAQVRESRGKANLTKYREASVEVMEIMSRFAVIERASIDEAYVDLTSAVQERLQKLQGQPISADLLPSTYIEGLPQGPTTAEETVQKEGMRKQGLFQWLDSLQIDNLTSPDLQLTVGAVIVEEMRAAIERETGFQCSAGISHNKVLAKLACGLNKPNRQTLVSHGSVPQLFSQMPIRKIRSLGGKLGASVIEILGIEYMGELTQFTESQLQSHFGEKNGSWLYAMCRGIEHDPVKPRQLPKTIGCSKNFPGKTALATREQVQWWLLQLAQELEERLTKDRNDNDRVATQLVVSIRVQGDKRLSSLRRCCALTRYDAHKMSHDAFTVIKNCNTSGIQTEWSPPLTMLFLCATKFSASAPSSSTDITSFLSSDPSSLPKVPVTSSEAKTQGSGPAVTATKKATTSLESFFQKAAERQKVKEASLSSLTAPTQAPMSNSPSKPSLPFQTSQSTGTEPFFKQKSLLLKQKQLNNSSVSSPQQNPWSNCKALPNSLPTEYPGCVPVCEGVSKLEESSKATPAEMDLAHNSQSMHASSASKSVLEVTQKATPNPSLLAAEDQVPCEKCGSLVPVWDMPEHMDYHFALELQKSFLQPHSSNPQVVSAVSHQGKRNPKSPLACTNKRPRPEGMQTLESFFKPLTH
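Pol eta (10 nM) was preincubated with compounds for 15 min at room temperature, after which fluorescent replication substrate (50 nM final) was added to start the reaction. Fluorescence was read kinetically at 0 and 10 min.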
FEN1 inhibitor: qHTS Assay for the Inhibitors of Human Flap endonuclease 1 (FEN1); P39748; Recombinant FEN1 flap cleavage, fluorescence, 15 min; Potency, µM (series often up to 114 µM), inactives show top-dose activity change, negative = inhibition, usual class: inhibitors; 390,000 compounds, 0.35% hits; note: potency is the fitted concentration of half-maximal effect; % is set by controls: 0 for no effect and ±100 for the full control effect; nearly all actives have a fitted effect of over 65% in size
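Concentration–response screening of FEN1 (10 nM): 15 min compound preincubation at room temperature, reaction started with 50 nM substrate and read at 0 and 15 min. Corrected, normalized data were fitted by a four-parameter Hill equation.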
Pol kappa inh-1: qHTS for Inhibitors of Polymerase Kappa; 400,000 compounds, 0.53% hits; purified Pol kappa, fluorescent DNA synthesis assay, 10 min; AID 588579, 2011; Potency, µM (doses to about 107 µM), for inactives: at the highest dose activity, negative = inhibition, most hits filed as inhibitors; DNA polymerase kappa (Homo sapiens), Q9UBT6; note: potency is the fitted concentration of half-maximal effect; % is set by controls: 0 for no effect and ±100 for the full control effect
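Here, compound and 10 nM enzyme are combined for 15 min at room temperature; adding 50 nM substrate (final) starts DNA synthesis, tracked by fluorescence at 0 and 10 min against buffer-only wells.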
POLI inh: qHTS for Inhibitors of Polymerase Iota; DNA polymerase iota (Homo sapiens), Q9UNA4; Pol iota fluorescent replication assay, 10 min; Potency, µM (titrated, usually from 115 µM), without a hit: at the highest dose activity, negative = inhibition, hits mostly inhibitors; 390,000 compounds, 1% hits; AID 588590, 2011; note: potency is the fitted concentration of half-maximal effect
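Fluorescent replication assay read twice, at 0 min and 10 min after adding 50 nM (final) substrate. Enzyme (10 nM) and compounds were first incubated 15 min at room temperature; enzyme-free buffer wells were negative controls.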
Pol beta inh: qHTS Assay for Inhibitors of DNA Polymerase Beta. P06746. Pol beta primer extension/strand displacement, fluorescence kinetic. Potency, µM (highest dose often 114 µM), inactives show top-dose activity change, negative = inhibition, actives largely listed as inhibitors. 340,000 compounds, 1.3% hits. AID 485314, 2010; note: potency is the fitted concentration of half-maximal effect; % is set by controls: 0 for no effect and ±100 for the full control effect
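Human Pol beta at 10 nM; strand-displacement substrate 50 nM final. Compound exposure 15 min at room temperature before start, reaction 10 min at room temperature.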
WRN inhibitor: qHTS for Inhibitors of WRN Helicase. Bifunctional 3'-5' exonuclease/ATP-dependent helicase WRN (Homo sapiens), Q14191. WRN helicase unwinding, fluorescent forked duplex, kinetic. Potency, µM (series often up to 114 µM), for inactives: at the top dose activity change, negative = inhibition, most hits filed as inhibitors. 360,000 compounds, 0.46% hits. AID 651768, 2012; note: potency is the fitted concentration of half-maximal effect; % is set by controls: 0 for no effect and ±100 for the full control effect; nearly all actives have a fitted effect of over 55% in size
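Enzyme (20 nM final) and test compound sit together 15 min at room temperature before substrate addition. Substrate is a single-forked duplex oligonucleotide (100 nM) labelled with fluorophore and quencher, with 2 mM ATP; helicase unwinding raises red fluorescence, read kinetically.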
GALK inh confirm: Confirmation Assay for Inhibitors of Human Galactokinase (GALK); Potency, µM (doses to about 115 µM), for the others: at the highest dose activity, negative = inhibition, actives largely listed as inhibitors; AID 2015, 2009; 150 compounds, 70% hits; shares compounds with Pol eta inh-1; purified GALK, Kinase-Glo ATP depletion luminescence
GALK redox cs: Confirmatory Assay for Inhibitors of Human Galactokinase (GALK): Phenol-HRP redox assay counterscreen. AID 2035, 2009. shares compounds with Pol eta inh-1. Phenol red-HRP H2O2 redox cycling, absorbance 600 nm. Potency, µM (top dose mostly 115 µM), for inactives: at the top dose activity change, negative = H2O2 signal, usual class: inhibitors. 150 compounds, 40% hits
HEK293 tox: Secondary Assay for Inhibitors of Human Galactokinase (GALK): HEK-293 Cell Viability Assay; Potency, µM (series often up to 46.1 µM), inactives show at the highest dose activity change, negative = cytotoxicity, most hits filed as inhibitors; AID 2547, 2010; shares compounds with Pol eta inh-1; 170 compounds, 10% hits; HEK-293 viability, ATP luminescence (CellTiter-Glo), 24/48 h; note: potency is the fitted concentration of half-maximal effect; % is set by controls: 0 for no effect and ±100 for the full control effect
Pol kappa inh-2: qHTS for Inhibitors of Polymerase Kappa: Confirmatory Assay for Cherry-picked Compounds; AID 720501, 2013; shares compounds with Pol eta inh-1; purified Pol-kappa, fluorescent strand-displacement substrate; 920 compounds, 76% hits; Potency, µM, usual class: inhibitors; note: potency is the fitted concentration of half-maximal effect
Pol eta inh-2: qHTS for Inhibitors of Polymerase Eta: Confirmatory Assay for Cherry-picked Compounds. Pol eta primer extension, TAMRA/BHQ fluorescence, 10 min. shares compounds with Pol eta inh-1. Potency, µM, hits mostly inhibitors. 2,600 compounds, 64% hits; note: potency is the fitted concentration of half-maximal effect
Numbers without * were called inactive; ? = inconclusive; / = not tested or not shown; [ ] = remark or other dose. Calls come from the whole dose curve; as a rule, active = well fitted curve in the direction sought with a large enough effect; inconclusive = small, poorly fitted or top-dose-only effect, or another doubt; inactive = no such curve, though single readings can be large; an effect the other way counts as inactive or inconclusive.

SMILES	Pol eta inh-1	FEN1 inhibitor	Pol kappa inh-1	POLI inh	Pol beta inh	WRN inhibitor	Pol eta inh-2	others
CC(C)c1cc(Br)c(NC(=O)Nc2cccnc2)c(Br)c1	-21%	-15%	0%	11%	?	3%	/
Cc1cc(/C=C2\C(=O)NC(=O)N(Cc3ccccc3)C2=O)c(C)n1C1CC1	-23%	3%	-12%	?	?	-14%	/
CN1C(=O)C(=Cc2ccc(SC3CCCCC3)o2)C(=O)N(C)C1=O	22µM*	-1%	-27%	?	22µM*	-32%	/	Pol kappa inh-2=?
Cc1ccc(/C=C2\C(=O)NC(=S)N(c3ccc(F)cc3)C2=O)o1	13µM*	?	25µM*	?	16µM*	?	30*	Pol kappa inh-2=17*
CSCCC(c1nnnn1-c1ccc2c(c1)OCCO2)N1CCC2(CC1)C(=O)NCN2c1ccccc1 (centres undefined)	/	/	/	/	/	-5%	/
O=C1NC(=O)N(c2ccc3c(c2)OCO3)C(=O)/C1=C/c1ccc(N2CCCCC2)o1	-17%	7%	-8%	?	21%	-5%	/
O=C(NCCc1ccccc1)c1ccc2nccnc2c1	1%	17%	-11%	35%	-4%	-2%	/
O=C1NC(=O)N(c2ccccc2)C(=O)/C1=C/c1ccoc1	28µM*	?	?	40µM*	?	?	76*
COCCCN1CCN(c2nnc3n2-c2sc(Br)cc2C(c2ccccc2Cl)=NC3)CC1	-8%	1%	-10%	9%	17%	-21%	/
CC(C)c1ccc(N2C(=O)NC(=O)/C(=C\c3cnc(-c4ccccc4)nc3)C2=O)cc1	-4%	-11%	-10%	-10%	24%	?	/
C[C@]12CC[C@@H](O)CC1=CCC1C2CC[C@@]2(C)C1C[C@@H](F)[C@@H]2O (some centres undefined)	-8%	-11%	-1%	17%	/	5%	/
Cc1nc(N)sc1CCN	/	/	6%[19.4 µM]	/	/	/	/
Cc1ccc(N2C(=O)NC(=O)/C(=C\c3ccc(N4CCOCC4)cc3)C2=O)cc1	-10%	-5%	-10%	-9%	4%	?	/
CCOC(=O)CC(SP1(=S)OCC2(CCCCC2)CO1)C(=O)OCC (centres undefined)	?	-26%	-36%	?	/	-29%	67*
COc1ccc(CC2(CCc3ccncc3)C(=O)NC(=O)NC2=O)cc1OC	-4%	15%	-10%	3%	-13%	-6%	/
COc1cccc(N2C(=O)/C(=C/c3ccc(C)o3)C(=O)NC2=S)c1	13µM*	?	-10%	?	45µM*	?	60*	Pol kappa inh-2=30*
CCC1(O)C(=O)OCc2c1cc1n(c2=O)Cc2cc3cc(O)ccc3nc2-1 (centres undefined)	18µM*	?	?	22µM*	/	-5%[11.6 µM]	76*
CC(C)c1ccc(N2C(=O)NC(=O)/C(=C\C=C\c3ccco3)C2=O)cc1	20µM*	?	40µM*	8.9µM*	?	?	76*
Cc1cc(/C=C2/C(=O)NC(=O)N(Cc3ccco3)C2=O)c(C)n1-c1ccccc1	35µM*	4%	71µM*	2.2µM*	18µM*	?	76*
CCN(CC)c1ccc(/C=C2/C(=O)NC(=O)N(Cc3ccco3)C2=O)cc1	10µM*	?	50µM*	22µM*	-27%	56µM*	?
O=C1NC(=O)N(c2ccccc2)C(=O)/C1=C\c1ccccc1[N+](=O)[O-]	-6%	3%	-15%	?	0%	?	/
O=C1NC(=O)N(Cc2ccccc2)C(=O)/C1=C/C=C/c1ccco1	35µM*	?	-97%	14µM*	?	50µM*	?
CCN(CC)c1ccc(/C=C2\C(=O)NC(=S)N(C)C2=O)o1	-19%	5%	-3%	52%	-8%	-18%	/
CCn1nc(-c2cccs2)nc2c(=O)n(C)c(=O)nc1-2	0.79µM*	13%	-12%	-154%	1%	-34%	/	GALK inh confirm=0.21µM*;GALK redox cs=0.27µM*;HEK293 tox=?
CN1C(=O)/C(=C/c2cccn2-c2ccc3ccccc3c2)C(=O)NC1=S	4µM*	?	32µM*	8.9µM*	22µM*	-35%[57.1 µM]	?
O=C1NC(=O)N(Cc2ccco2)C(=O)/C1=C\c1cccn1CCOc1ccc(Cl)cc1	14µM*	-32%	28µM*	13µM*	28µM*	50µM*	?
CO[C@@H](COC(N)=O)C1=C(N2CC2)C(=O)C(C)=C(N2CC2)C1=O	/	/	-2%[19.4 µM]	/	/	/	/
COc1ccc(N2C(=O)/C(=C/C=C/c3ccccc3[N+](=O)[O-])C(=O)NC2=S)cc1	22µM*	?	?	16µM*	20µM*	25µM*	?
CCCN(CCC)C1CCc2cccc(O)c2C1 (centres undefined)	-6%[57.1 µM]	1%	-6%[60.1 µM]	7%[58.9 µM]	15%[57.1 µM]	-7%	/

Screens (PubChem)
